In PubChem BioAssay:
Where “and” joins values, the source holds several entries; their conditions need not be identical. Equal entries are not always repeated. Results filed as inconclusive are left out. More than one record can exist for a structure, and the calls need not agree. Calls of active or inactive are those of the source.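 The calls were made as follows, unless noted: active = efflux inhibition above 0.42, the validation set average plus 4 SD; inconclusive = no clear call, values can overlap the other calls; inactive = the rest.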

Experiments:
[1] = rapamycin-like changes in RPL19A-GFP expression – cell-based, S. cerevisiae, multiplex flow cytometry, primary screen (AID 1862; in the data active = percent of DMSO control GFP below about 86%;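 also: lower values mimic rapamycin by blocking the RPL19A rise seen in DMSO cells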); settings: S. cerevisiae RPL19A-GFP strain, flow cytometry fluorescence, 3 h; at 10 µM; stronger effect = lower value
[2] = TOR pathway GLN3 branch reporter MEP2-GFP changes – S. cerevisiae, multiplex flow cytometry, primary screen (AID 1867;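 active = GFP response, as percent of the DMSO control, above the screen-wide mean plus 3 SD, about 139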;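 also: median GFP channel fluorescence of barcode-gated MEP2-GFP cells measured by flow cytometry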); settings: S. cerevisiae MEP2-GFP strain, 3 h, at 10 µM, stronger effect = higher value, 100% means same as DMSO wells
[3] = TOR pathway RTG branch CIT2 reporter changes – S. cerevisiae, GFP fusion, multiplex flow cytometry, primary screen (AID 1870;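 active = percent response above a set limit, the screen-wide mean plus 3 SD, cut at about 130% in these data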;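 also: barcoded CIT2-GFP strain pooled with four other GFP strains with rapamycin as positive control; median GFP fluorescence per well over plate mean of DMSO wells so 100% = DMSO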); settings: S. cerevisiae CIT2-GFP expression, 3 h, at 10 µM, stronger effect = higher value
[4] = TOR pathway LAP4-GFP level changes – S. cerevisiae, multiplex flow cytometry, primary screen (AID 1873;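 active = GFP signal, as percent of the solvent control, above the screen mean plus 3 SD, about 149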); settings: S. cerevisiae LAP4-GFP expression, 3 h, at 10 µM, stronger effect = higher value
[5] = yeast AGP1-GFP level changes, GLN3 branch – cell-based, multiplex flow cytometry, S. cerevisiae, primary screen (AID 1887;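 active = GFP signal above the screen-wide mean plus 3 SD, that is over about 124.5% of the solvent control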;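 also: AGP1-GFP fusion strain of S. cerevisiae within a five-strain barcoded multiplex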); settings: 3 h, at 10 µM, stronger effect = higher value
[6] = reduced mouse 2C T cell binding to pMHC/ICAM-1 vesicles – MLPCN validation set, flow cytometry, LFA-1/ICAM-1 modulator project, pilot screen (AID 2523;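 active = response below a set limit, under 55% cells CD8-positive and vesicle-bound, and CD8 cells' 90th-percentile brightness under 279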;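 as to vesicle binding response: mean PE anti-B7-1 fluorescence of CD8+ cells relative to row control; 100% = QL9-loaded vesicles with DMSO vehicle in the same plate row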); settings: 2C mouse CD8+ T cells, at 7 µM, stronger effect = lower value; double positive events: measured here: CD8+/vesicle+ event percentage
[7] = target: Integrin beta-1 (Homo sapiens) + Integrin alpha-4 (Homo sapiens) (UniProt P13612+P05556); test: alpha4beta1 integrin LIBS antibody binding reduction – U937 cells, HUTS-21 mAb, flow cytometry, validation set, VLA-4 allosteric modulator project, pilot screen (AID 2674;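 active = inhibition above 50%, about 3 SD of the validation set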;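 also: antibody binding induced by the VLA-4 ligand LDV present at three times its Kd; 0% = LDV ligand with antibody and no compound and 100% = antibody without LDV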); settings: HUTS-21 LIBS mAb binding, at 6.7 µM, stronger effect = higher value, binding induced by LDV ligand
[8] = calorie-restriction mimetic ROS inhibitors, yeast – validation compound set, pilot screen (AID 2706;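 active = superoxide response below 65% of plate, a cut near 3 SD across the whole screen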;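 also: yeast exposed to compound for one week at 30 degrees C before staining; 100% = mean of all compound wells on the same plate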); settings: S. cerevisiae aging, superoxide DHE fluorescence; at 10 µM; stronger effect = lower value
[9] = target: Beta-adrenergic receptor kinase 1 (Homo sapiens) (UniProt P25098); test: GRK2 binders displacing RNA aptamer, biochemical, validation, human GRK2, bead flow cytometry (AID 488806;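 active = aptamer binding inhibition above 30%, about 3 SD of noise from non-fluorescent compounds; inactive = inhibition at or below 30%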); settings: bead-bound GRK2, FAM-aptamer displacement, at 10 µM, stronger effect = higher value
[10] = target: Beta-2 adrenergic receptor (Homo sapiens) (UniProt P07550); test: agonist-induced loss of surface beta2AR – cell-based, FAP fluorogen, flow cytometry, validation set, pilot screen (AID 504459;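 active = percent response above 42, roughly 3 SD of non-fluorescent test compounds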;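 also: agonist-driven loss of surface beta2AR via internalization measured by FAP dye flow cytometry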); settings: Am2.2-beta2AR cells, at 10 µM, stronger effect = higher value
[11] = target: AP-2 complex subunit beta (Homo sapiens) (UniProt P63010); test: beta-arrestin/AP2 interaction blockers – biochemical, validation set, GST-AP2 beads, flow cytometry, pilot screen (AID 504541;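 active = inhibition above 54%, about 3 SD of non-fluorescent compounds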;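 also: AP2 carries R879A mutation and is captured from E. coli lysate; bead-bound FITC arrestin peptide fluorescence measuring arrestin peptide binding to AP2; 0% = DMSO wells and 100% = excess unlabeled arrestin peptide control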); settings: FITC arrestin peptide, at 10 µM, stronger effect = higher value, AP2 beta2 appendage fragment, R879A mutant
[12] = cytosolic pH regulators acting via V-ATPase – S. cerevisiae, pHLuorin, HTS validation (AID 504600; in the data active = response above about 15%;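 also: plate controls were DMSO for no effect and reference compound for full effect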); settings: V-ATPase proton transport, at 10 µM, stronger effect = higher value
[13] = test system: anti-desmoglein-3 scFv antibody binding to human DSG3; test: blockers of pathogenic pemphigus antibody–desmoglein-3 binding – biochemical, validation compound set, bead-based, flow cytometry, pilot screen (AID 588368;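 active = binding below the plate cutoff, the plate median minus 3 SD, with a reading above zero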;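 also: signal is the median channel fluorescence of bead-bound GFP antibody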); settings: Protein G beads, DSG3-Fc, scFv-GFP binding, at 10 µM, stronger effect = lower value
[14] = Nile Red efflux blockade in pump-expressing yeast – validation compound set, multiplex, phenotypic, pilot screen (AID 588506);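 also: Nile Red retained in cells so higher fluorescence means more efflux inhibition; 0 = negative control wells and 1 = enniatin B 25 µM full block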; settings: S. cerevisiae pump-expressing triplex, Nile Red efflux flow cytometry; at 10 µM; stronger effect = higher value; the pumps come from Candida albicans
[15] = target: ATP-binding cassette sub-family B member 6 (Homo sapiens) (UniProt Q9NP58); test: blockers of ABCB6-driven porphyrin uptake – K562-ABCB6 cells, flow cytometry, validation set, pilot screen (AID 588550;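 active = inhibition above the screen-wide mean plus 3 SD, about 51%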;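 also: 0% = DMSO wells and 100% = benzethonium chloride 70 µM positive control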); settings: K562-ABCB6 porphyrin accumulation, 1 h, at 10 µM, stronger effect = higher value
[16] = AML differentiation inducers, ER-HoxA9 marrow cells – cell-based, GFP/MAC1 double positive, flow cytometry, validation set, primary screen (AID 588685;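 active = differentiation response of at least 50%, scaled between solvent and reference control, from cells with both markers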;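 also: compound exposure lasts four days before antibody staining and flow analysis; 0% = DMSO wells and 100% = 5 µM fulvestrant positive control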); settings: stronger effect = higher value, normalized: vehicle 0, fulvestrant 100

Sequence of Beta-2 adrenergic receptor (Homo sapiens) (P07550 whole entry, looked up): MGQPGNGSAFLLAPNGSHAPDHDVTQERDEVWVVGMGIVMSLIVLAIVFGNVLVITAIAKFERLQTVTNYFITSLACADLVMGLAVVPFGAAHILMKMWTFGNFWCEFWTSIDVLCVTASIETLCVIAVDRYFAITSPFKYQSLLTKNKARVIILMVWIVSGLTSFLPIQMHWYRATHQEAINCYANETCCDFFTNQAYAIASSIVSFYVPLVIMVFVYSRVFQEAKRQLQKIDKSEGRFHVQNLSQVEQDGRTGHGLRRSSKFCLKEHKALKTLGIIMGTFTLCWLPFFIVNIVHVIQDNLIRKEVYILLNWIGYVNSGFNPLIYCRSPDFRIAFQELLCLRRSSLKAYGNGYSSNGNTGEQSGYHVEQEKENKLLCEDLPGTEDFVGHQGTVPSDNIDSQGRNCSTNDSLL
Sequence of Integrin beta-1 (Homo sapiens) + Integrin alpha-4 (Homo sapiens) (P05556 whole entry, looked up): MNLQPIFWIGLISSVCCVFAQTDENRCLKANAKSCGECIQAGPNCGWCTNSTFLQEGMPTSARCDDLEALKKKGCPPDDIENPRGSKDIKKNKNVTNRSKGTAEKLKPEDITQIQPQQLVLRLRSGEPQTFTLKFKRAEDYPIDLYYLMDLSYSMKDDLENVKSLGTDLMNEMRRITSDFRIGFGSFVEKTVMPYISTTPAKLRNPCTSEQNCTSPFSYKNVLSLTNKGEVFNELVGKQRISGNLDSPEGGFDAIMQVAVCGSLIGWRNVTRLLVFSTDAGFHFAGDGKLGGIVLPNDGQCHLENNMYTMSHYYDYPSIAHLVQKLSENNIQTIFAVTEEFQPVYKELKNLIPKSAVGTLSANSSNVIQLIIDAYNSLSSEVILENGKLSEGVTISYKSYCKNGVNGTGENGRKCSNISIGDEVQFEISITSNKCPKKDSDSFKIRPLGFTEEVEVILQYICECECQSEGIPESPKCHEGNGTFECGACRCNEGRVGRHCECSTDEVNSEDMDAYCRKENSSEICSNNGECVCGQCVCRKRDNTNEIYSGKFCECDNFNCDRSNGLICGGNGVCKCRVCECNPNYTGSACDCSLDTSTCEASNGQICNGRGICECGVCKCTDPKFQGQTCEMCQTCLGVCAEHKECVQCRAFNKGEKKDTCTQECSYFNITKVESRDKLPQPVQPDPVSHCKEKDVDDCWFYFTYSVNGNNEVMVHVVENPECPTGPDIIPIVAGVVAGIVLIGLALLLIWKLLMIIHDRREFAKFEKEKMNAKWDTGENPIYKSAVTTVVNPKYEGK
Sequence of Integrin beta-1 (Homo sapiens) + Integrin alpha-4 (Homo sapiens) (P13612 whole entry, looked up): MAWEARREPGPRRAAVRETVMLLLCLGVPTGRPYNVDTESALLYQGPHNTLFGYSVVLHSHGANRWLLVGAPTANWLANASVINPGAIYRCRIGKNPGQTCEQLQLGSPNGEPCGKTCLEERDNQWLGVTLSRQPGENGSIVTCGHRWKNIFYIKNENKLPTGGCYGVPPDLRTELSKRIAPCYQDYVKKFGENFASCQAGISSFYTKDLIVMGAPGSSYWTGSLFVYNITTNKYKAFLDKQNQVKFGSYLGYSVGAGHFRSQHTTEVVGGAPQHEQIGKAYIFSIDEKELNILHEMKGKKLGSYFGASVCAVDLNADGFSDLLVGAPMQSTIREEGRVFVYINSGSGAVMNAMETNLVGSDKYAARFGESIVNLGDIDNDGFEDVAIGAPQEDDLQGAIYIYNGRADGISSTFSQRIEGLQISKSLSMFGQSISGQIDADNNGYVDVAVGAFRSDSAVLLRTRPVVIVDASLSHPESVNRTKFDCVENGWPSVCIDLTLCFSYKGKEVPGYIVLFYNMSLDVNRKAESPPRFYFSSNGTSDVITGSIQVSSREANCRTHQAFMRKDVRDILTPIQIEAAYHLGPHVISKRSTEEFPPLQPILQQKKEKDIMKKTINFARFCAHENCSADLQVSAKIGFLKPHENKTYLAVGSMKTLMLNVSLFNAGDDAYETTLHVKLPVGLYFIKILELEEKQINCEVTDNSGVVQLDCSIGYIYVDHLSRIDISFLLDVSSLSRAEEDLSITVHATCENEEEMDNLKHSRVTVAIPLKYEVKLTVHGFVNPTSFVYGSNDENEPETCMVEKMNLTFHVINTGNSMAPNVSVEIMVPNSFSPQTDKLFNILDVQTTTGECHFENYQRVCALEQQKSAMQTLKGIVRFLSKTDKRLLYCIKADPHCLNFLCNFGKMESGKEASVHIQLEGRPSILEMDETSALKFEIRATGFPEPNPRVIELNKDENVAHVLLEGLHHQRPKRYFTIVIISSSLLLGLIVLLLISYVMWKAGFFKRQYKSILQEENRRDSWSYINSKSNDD
Sequence of Beta-adrenergic receptor kinase 1 (Homo sapiens) (P25098 whole entry, looked up): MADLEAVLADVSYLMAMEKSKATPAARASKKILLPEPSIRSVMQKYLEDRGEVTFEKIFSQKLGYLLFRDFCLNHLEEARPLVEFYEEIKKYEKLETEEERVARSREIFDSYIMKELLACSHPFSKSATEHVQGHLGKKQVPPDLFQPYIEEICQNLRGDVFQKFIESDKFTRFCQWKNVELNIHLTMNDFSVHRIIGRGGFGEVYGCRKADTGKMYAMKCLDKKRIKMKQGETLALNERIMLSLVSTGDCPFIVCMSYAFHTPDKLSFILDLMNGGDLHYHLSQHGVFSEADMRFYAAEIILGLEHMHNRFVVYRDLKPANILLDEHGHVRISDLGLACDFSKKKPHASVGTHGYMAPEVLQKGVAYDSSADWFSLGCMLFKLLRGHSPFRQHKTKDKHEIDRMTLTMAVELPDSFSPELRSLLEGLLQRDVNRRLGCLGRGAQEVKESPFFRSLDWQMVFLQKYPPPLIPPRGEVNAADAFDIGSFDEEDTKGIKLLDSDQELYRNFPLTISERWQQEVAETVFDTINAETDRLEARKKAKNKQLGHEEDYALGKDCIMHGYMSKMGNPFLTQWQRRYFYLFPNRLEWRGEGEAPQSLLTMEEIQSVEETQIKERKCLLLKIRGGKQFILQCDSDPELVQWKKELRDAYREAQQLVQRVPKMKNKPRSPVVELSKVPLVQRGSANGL
Sequence of ATP-binding cassette sub-family B member 6 (Homo sapiens) (Q9NP58 whole entry, looked up): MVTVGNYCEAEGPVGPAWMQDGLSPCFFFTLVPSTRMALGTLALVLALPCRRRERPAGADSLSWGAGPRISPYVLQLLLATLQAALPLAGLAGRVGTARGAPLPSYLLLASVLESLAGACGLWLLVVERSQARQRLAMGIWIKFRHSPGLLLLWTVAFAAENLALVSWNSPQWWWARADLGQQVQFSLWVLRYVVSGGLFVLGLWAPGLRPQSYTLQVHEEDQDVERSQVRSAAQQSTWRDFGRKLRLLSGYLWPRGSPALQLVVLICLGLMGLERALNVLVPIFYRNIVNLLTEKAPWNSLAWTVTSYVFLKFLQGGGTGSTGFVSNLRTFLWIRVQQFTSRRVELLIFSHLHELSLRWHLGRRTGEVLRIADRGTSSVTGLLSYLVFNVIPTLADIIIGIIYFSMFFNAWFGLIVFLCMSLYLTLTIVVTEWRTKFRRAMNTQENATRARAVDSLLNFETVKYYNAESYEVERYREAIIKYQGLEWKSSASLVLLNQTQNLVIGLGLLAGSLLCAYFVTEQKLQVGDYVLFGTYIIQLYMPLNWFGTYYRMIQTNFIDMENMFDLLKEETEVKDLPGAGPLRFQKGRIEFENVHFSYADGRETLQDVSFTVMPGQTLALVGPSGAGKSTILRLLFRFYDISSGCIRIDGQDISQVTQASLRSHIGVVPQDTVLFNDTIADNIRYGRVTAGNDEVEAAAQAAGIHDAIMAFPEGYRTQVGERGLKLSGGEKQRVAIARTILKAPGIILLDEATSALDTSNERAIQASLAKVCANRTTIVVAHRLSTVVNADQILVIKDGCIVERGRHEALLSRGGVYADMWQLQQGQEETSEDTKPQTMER
Sequence of AP-2 complex subunit beta (Homo sapiens) (P63010 whole entry, looked up, the tested form may be a part, one chain of several): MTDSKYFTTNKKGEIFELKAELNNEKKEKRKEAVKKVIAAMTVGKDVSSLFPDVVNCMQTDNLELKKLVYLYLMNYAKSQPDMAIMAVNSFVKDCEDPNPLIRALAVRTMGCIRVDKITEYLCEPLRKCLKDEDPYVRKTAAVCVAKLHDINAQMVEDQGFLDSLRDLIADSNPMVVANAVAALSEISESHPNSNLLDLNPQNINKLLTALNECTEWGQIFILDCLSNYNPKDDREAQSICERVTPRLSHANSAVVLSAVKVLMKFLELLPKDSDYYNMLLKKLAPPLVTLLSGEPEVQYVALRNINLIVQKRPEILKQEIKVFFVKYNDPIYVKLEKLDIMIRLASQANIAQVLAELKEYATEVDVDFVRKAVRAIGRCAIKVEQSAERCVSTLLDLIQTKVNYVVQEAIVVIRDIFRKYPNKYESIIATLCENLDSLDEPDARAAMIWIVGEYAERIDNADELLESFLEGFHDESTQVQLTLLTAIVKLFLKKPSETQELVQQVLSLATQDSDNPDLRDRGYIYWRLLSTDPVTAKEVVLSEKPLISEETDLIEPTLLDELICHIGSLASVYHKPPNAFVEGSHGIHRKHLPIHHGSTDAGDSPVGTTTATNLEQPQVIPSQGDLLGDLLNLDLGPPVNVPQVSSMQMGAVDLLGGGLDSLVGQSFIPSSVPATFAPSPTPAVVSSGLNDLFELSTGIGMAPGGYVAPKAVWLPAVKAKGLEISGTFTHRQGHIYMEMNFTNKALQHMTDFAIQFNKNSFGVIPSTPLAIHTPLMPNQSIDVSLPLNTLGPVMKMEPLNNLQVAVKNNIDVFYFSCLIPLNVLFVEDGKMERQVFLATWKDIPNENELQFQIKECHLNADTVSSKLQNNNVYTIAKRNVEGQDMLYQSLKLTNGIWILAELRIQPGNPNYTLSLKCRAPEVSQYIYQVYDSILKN

COc1cc(Cc2cnc(N)nc2N)cc(OC)c1OC
62.8% and 60.9%: double positive events [6]
inactive: percent of DMSO control GFP [1] 100% and 102% | GFP response vs DMSO [2] 95.1% and 101% | percent response of DMSO control [3] 91.9% and 102% | GFP response vs DMSO [4] 84.8% and 103% | GFP response, % of DMSO [5] 96.4% and 102% | vesicle binding response [6] 247% and 222% | inhibition [7] -113% and 1.62% | superoxide response (% of plate) [8] 106% | aptamer binding inhibition [9] 2% and -4% | response [10] -5.11% | inhibition [11] -0.17% and -5.67% | response [12] 1.16% and -26% | binding (% of control) [13] 95.8% and 103% | inhibition [15] -11% and 7% | differentiation response [16] 0.24% and -3.43%
0.61 (active) and 0.18 (inactive): efflux inhibition (fraction of control) [14]

Cc1cccc2c1CC(C)(C)N/C2=C\C(N)=O
inactive: percent of DMSO control GFP [1] 98.7% | GFP response vs DMSO [2] 102% | percent response of DMSO control [3] 91.8% | GFP response vs DMSO [4] 103% | GFP response, % of DMSO [5] 104% | vesicle binding response [6] 148% | inhibition [7] -217% | superoxide response (% of plate) [8] 99% | aptamer binding inhibition [9] 0% | response [10] -10.2% | inhibition [11] 10.1% | response [12] -3.68% | binding (% of control) [13] 113% | efflux inhibition (fraction of control) [14] 0.04 | inhibition [15] -25% | differentiation response [16] -12.9%
63.7%: double positive events [6]

NC(=O)c1cccnc1
inactive: percent of DMSO control GFP [1] 86.7% | GFP response vs DMSO [2] 121% | percent response of DMSO control [3] 110% | GFP response vs DMSO [4] 79.8% | GFP response, % of DMSO [5] 98.7% | vesicle binding response [6] 242% | inhibition [7] 7.43% | superoxide response (% of plate) [8] 111% | aptamer binding inhibition [9] 3% | response [10] 8.79% | inhibition [11] -4.05% | response [12] 1.76% | binding (% of control) [13] 99.8% | efflux inhibition (fraction of control) [14] -0.28 | inhibition [15] 9% | differentiation response [16] -1.64%
45%: double positive events [6]

O=C(c1cccc2ccccc12)C1CCCN(C(=O)CCN2CCCO2)C1 (stereo not given)
inactive: percent of DMSO control GFP [1] 104% | GFP response vs DMSO [2] 98.3% | percent response of DMSO control [3] 109% | GFP response vs DMSO [4] 105% | GFP response, % of DMSO [5] 106% | vesicle binding response [6] 377% | inhibition [7] 7.85% | superoxide response (% of plate) [8] 90.5% | aptamer binding inhibition [9] 0% | response [10] -9.24% | inhibition [11] -0.89% | response [12] 2.67% | binding (% of control) [13] 96.4% | efflux inhibition (fraction of control) [14] -0.32 | inhibition [15] 4% | differentiation response [16] -0.73%
62.4%: double positive events [6]

COc1ccc2c3c([nH]c2c1)C1(NCC3)C(=O)Nc2ccccc21 (stereo not given)
59.5%: double positive events [6]
inactive: percent of DMSO control GFP [1] 95.4% | GFP response vs DMSO [2] 105% | percent response of DMSO control [3] 89.1% | GFP response vs DMSO [4] 103% | GFP response, % of DMSO [5] 101% | vesicle binding response [6] 175% | inhibition [7] -15.4% | superoxide response (% of plate) [8] 97.3% | aptamer binding inhibition [9] 0% | response [10] -10.9% | inhibition [11] 10.3% | response [12] -0.21% | binding (% of control) [13] 97.6% | efflux inhibition (fraction of control) [14] 0.05 | inhibition [15] -6% | differentiation response [16] 10.4%
